Screening data (PubChem)
CYP2C19 act – human CYP2C19 activators, primary screen, biochemical, luminescence; 96,000 tested, under 10 active; recombinant CYP2C19, luciferin-H EGE luminescence; active compounds read high; 0 = fully inhibited enzyme, 1 = untreated enzyme; Cytochrome P450 2C19 (Homo sapiens), P33261; activation factor at 5 µM;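 active = activation factor of at least 2 at 5 µM in the primary screen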;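 also: 0 = wells with 2.5 mM tranylcypromine and 1 = vehicle-only wells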
PostGolgi ctrl – growth inhibition of yeast control strain, primary screen, counter-screen for post-Golgi transport modulator project | inhibition, % at 10 µM | AID 738, 2007 | efflux-deficient yeast background strain, growth absorbance A615, 16 h | hit rate 5% among 98,000
CYP2C19 inh – blockers of cytochrome P450 2C19 activity – biochemical, luminescence, ADME assay, primary screen; P33261; CYP2C19 Supersomes, luciferin-H EGE luminescence, 30 min; inhibition, % at 5 µM; hit rate 21% among 96,000; AID 778, 2007;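 active = CYP2C19 inhibition above a set limit at 5 µM in the primary screen, cut at about 50% in these data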;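 also: plate controls were negative control wells for no effect and 2.5 mM tranylcypromine positive control for full effect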
CYP2C9 inhib – blockers of cytochrome P450 2C9 activity – biochemical, luminescence, ADME assay, primary screen; P11712; CYP2C9 Supersomes, luciferin-H conversion; inhibition, % at 5 µM; hit rate 20% among 96,000; AID 777, 2007;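 active = blocking of liver enzyme CYP2C9 beyond about 50% at 5 µM, limit read from the data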
Target sequence (P11712 whole entry, looked up): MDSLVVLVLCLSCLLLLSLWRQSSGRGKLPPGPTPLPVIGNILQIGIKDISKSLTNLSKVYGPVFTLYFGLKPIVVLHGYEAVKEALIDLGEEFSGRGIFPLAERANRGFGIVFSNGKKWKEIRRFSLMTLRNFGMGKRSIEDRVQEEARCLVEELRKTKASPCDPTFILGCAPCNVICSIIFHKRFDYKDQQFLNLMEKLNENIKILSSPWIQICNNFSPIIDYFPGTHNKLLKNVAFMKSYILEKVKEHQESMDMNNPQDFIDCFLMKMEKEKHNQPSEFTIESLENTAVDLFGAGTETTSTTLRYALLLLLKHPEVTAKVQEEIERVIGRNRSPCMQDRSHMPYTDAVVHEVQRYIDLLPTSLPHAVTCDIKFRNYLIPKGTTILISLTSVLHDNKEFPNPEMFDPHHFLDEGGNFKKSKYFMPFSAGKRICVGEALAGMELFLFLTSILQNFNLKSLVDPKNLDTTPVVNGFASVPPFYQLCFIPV
PostGolgi yeast – phenotypic screen on post-Golgi transport, primary screen | post-Golgi transport phenotypic cell assay | inhibition, % at 10 µM | hit rate 0.9% among 98,000 | AID 739, 2007;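 also: yeast cells grown in 1536-well plates; yeast grown about 18 h at 30C before absorbance read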
CYP2C9 activ – human CYP2C9 activators, primary screen, biochemical, luminescence. AID 1024, 2008. activation factor at 5 µM. recombinant CYP2C9, luciferin-H conversion; active compounds read high; factor 1 = untreated enzyme, 0 = blocked. Cytochrome P450 2C9 (Homo sapiens), P11712. hit rate 1.4% among 96,000;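 active = activation factor of 2 or more for CYP2C9 at a 5 µM dose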;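 also: 0 = sulfaphenazole-blocked wells and 1 = vehicle-only wells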
The depositor's hits bear a star. Most compounds without a hit are left out; they make up all but 32% or so of the library. Rule as the data show it, unless noted: active = inhibition above about 30%; inactive = the rest.

For CCn1c(=O)cc(SCC(=O)NCc2ccccn2)c2ccccc21 the results were CYP2C19 act 1, PostGolgi ctrl -4, CYP2C19 inh 2, CYP2C9 inhib -45, PostGolgi yeast 3 and CYP2C9 activ 1.5.
`CN(C)CCCNC(=O)c1ccccn1` gave CYP2C19 act 1, PostGolgi ctrl 10, CYP2C19 inh -1, CYP2C9 inhib 49, PostGolgi yeast 7 and CYP2C9 activ 0.5.
`COc1ccc(S(=O)(=O)Nc2nc3ccccc3s2)cc1OC` gave CYP2C19 act 0.7, PostGolgi ctrl 6, CYP2C19 inh 25, CYP2C9 inhib 62*, PostGolgi yeast 1 and CYP2C9 activ 0.4.
For NC(=O)c1sc2nc3c(c(-c4cccs4)c2c1N)CCCCC3 the results were CYP2C19 act 1.1, PostGolgi ctrl 12, CYP2C19 inh -13, CYP2C9 inhib -8, PostGolgi yeast 4 and CYP2C9 activ 1.1.
For CCCc1cc(=O)n2[nH]c(NCc3cccs3)nc2n1 the results were CYP2C19 act 0.9, PostGolgi ctrl 6, CYP2C19 inh 6, CYP2C9 inhib 4, PostGolgi yeast 1 and CYP2C9 activ 1.
`C/C(NCCCn1ccnc1)=C(\C#N)C(N)=O` gave CYP2C19 act 0.9, PostGolgi ctrl 3, CYP2C19 inh 10, CYP2C9 inhib -2, PostGolgi yeast -5 and CYP2C9 activ 1.
For COC(=O)c1sc(S(=O)(=O)Nc2ccc3cn[nH]c3c2)c(C(=O)OC)c1C the results were CYP2C19 act 0.5, PostGolgi ctrl 28, CYP2C19 inh 52*, CYP2C9 inhib 92*, PostGolgi yeast -4 and CYP2C9 activ 0.1.
`CCOc1ccccc1OCCCC(=O)Nc1ccc(OC)nc1` gave CYP2C19 act 0.6, PostGolgi ctrl 0, CYP2C19 inh 44, CYP2C9 inhib -74, PostGolgi yeast -8 and CYP2C9 activ 1.7.
Screening O=C(Nc1ccc(CN2CCCCC2)cc1)c1ccc(Br)o1 returned CYP2C19 act 1.1, PostGolgi ctrl 0, CYP2C19 inh -6, CYP2C9 inhib -7, PostGolgi yeast 4 and CYP2C9 activ 1.1.
CS(=O)(=O)N1CCN(c2ccccc2NC(=O)c2ccc(-c3ccc(Br)cc3)o2)CC1 was read as CYP2C19 act 0.4, PostGolgi ctrl 11, CYP2C19 inh 56*, CYP2C9 inhib 71*, PostGolgi yeast 1 and CYP2C9 activ 0.3.
Screening Cc1cccc(NC(=O)CN2C(=O)NC(Cc3ccccc3)C2=O)c1 (stereo not given) returned CYP2C19 act 0.5, PostGolgi ctrl -3, CYP2C19 inh 47, CYP2C9 inhib 60*, PostGolgi yeast -1 and CYP2C9 activ 0.4.
COCC(=O)Nc1cc(C(=O)Nc2cccc(C)c2C)ccc1Cl was read as CYP2C19 act 1, PostGolgi ctrl 7, CYP2C19 inh 0, CYP2C9 inhib 58*, PostGolgi yeast -10 and CYP2C9 activ 0.4.
For O=S(=O)(NC1CC2CCC1C2)c1ccc2c(c1)OCCO2 (stereo not given) the results were CYP2C19 act 0, PostGolgi ctrl 55*, CYP2C19 inh 97*, CYP2C9 inhib 78*, PostGolgi yeast 1 and CYP2C9 activ 0.2.
For c1ccc(N2CCN(c3cnc4ccccc4n3)CC2)cc1 the results were CYP2C19 act 0.5, PostGolgi ctrl 24, CYP2C19 inh 51*, CYP2C9 inhib 5, PostGolgi yeast -1 and CYP2C9 activ 1.
For O=C(NNC(=O)c1sc2ccccc2c1Cl)Nc1ccc(Cl)cc1 the results were CYP2C19 act 0.8, PostGolgi ctrl 9, CYP2C19 inh 24, CYP2C9 inhib -19, PostGolgi yeast 5 and CYP2C9 activ 1.2.
`COc1ccc(CCNc2oc(-c3ccc(OC)c(OC)c3)nc2C#N)cc1` gave CYP2C19 act 0.5, PostGolgi ctrl 10, CYP2C19 inh 52*, CYP2C9 inhib 53*, PostGolgi yeast -2 and CYP2C9 activ 0.5.
For Cc1c(C(=O)NCC2COc3ccccc3O2)oc2ccc(S(=O)(=O)N3CC(C)CC(C)C3)cc12 (stereo not given) the results were CYP2C19 act 0.8, PostGolgi ctrl 9, CYP2C19 inh 15, CYP2C9 inhib 43, PostGolgi yeast -9 and CYP2C9 activ 0.6.
